# Test results from PubChem BioAssay (Tox21).
# Inconclusive results are not listed. Values without a mark were called inactive. The source made the active and inactive calls. The call rests on the fitted dose curve; in most records, active means well fitted curve in the direction sought with a large enough effect in the repeat runs; inconclusive means weak or mixed curves; inactive means no such curve, though single readings can be large; an effect the other way counts as inactive or inconclusive.
# Assay: A CellTox Green Cytotoxicity Assay to monitor cytotoxicity in HEK293 cells - 40 hour (AID 1224871); further: nearly all actives have a fitted effect of over 45% in size; further: potency means the concentration at half of the fitted maximal effect
# Settings: CellTox Green fluorescence; series mostly up to 76.8 µM; cytotoxicity increase: at the top concentration
# How it was run: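 Cytotoxicity was tracked continuously in HEK293 cells by a DNA-binding dye excluded from viable cells. Compounds were transferred in DMSO 5 h after seeding; fluorescence was recorded at intervals up to 40 h.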
# On the % scale 0 is the no-effect control and ±100 the full control effect.
SMILES,cytotoxicity increase,Potency
CCC(=O)OC1(c2ccccc2)CCN(C)CC1,-2.05%,
CCCCOC(C)=O,0.943%,
COC1=CC(=O)O[C@@H](/C=C/c2ccccc2)C1,-3.59%,
CCC(C(N)=O)N1CCCC1=O (centres undefined),1.5% [at 35.3 µM],
O=C(O)CBr,-7.11%,
CCCN1CCC[C@@H]2Cc3nc(N)ncc3C[C@H]21,,16.9 µM (active)
CC(C)c1ccc(O)cc1,5.44%,
[P]#[In],-6.03%,
CC1N=C(N)OC1c1ccccc1 (centres undefined),-24.1%,
CCCOc1nn(C(=O)NS(=O)(=O)c2ccccc2C(=O)OC)c(=O)n1C,-19.3%,
COC(=O)[C@@H](N)CCCN/C(N)=N/[N+](=O)[O-],-7.44% [at 35.3 µM],
CCN[C@@H](C)Cc1cccc(C(F)(F)F)c1,-5.09% [at 35.3 µM],
O=c1[nH]oc2c1CCNC2,12.8% [at 35.3 µM],
CC(C)(C)C(=O)Cl,-13.7%,
CCCOC(=O)Cc1ccc(OCC(=O)N(CC)CC)c(OC)c1,-9.42% [at 35.3 µM],
Cc1ccc2c(c1)C1CN(C)CCC1N2 (centres undefined),-9.63% [at 15.8 µM],
C=CCN1CC[C@]23CCCC[C@H]2[C@H]1Cc1ccc(O)cc13,-16.3% [at 35.3 µM],
O=C(Cl)C(Cl)Cl,-7.25%,

SMILES,cytotoxicity increase,Potency
CCOC1Oc2ccc(OS(C)(=O)=O)cc2C1(C)C (centres undefined),0.369%,
Brc1c(Br)c(Br)c(Br)c(Br)c1Br,4.32% [at 6.97 µM],
CCOP(=S)(OCC)Oc1ccc(Cl)cc1Cl,4.34%,
CCC1(c2cccc(O)c2)CCCCN(C)C1 (centres undefined),8.61% [at 35.3 µM],
CCN[C@@H](C)Cc1ccccc1,-20.7%,
CCOC(=O)C(SP(=S)(OC)OC)c1ccccc1 (centres undefined),-10.4%,
CC1NCCOC1c1ccccc1 (centres undefined),0.484% [at 35.3 µM],
CC(C)(N)Cc1ccc(Cl)cc1,-22.8% [at 35.3 µM],
Oc1ccc2c3c1O[C@H]1[C@@H](O)C=C[C@H]4[C@@H](C2)NCC[C@@]341,4.36%,
N[C@@H]1C[C@H]1c1ccccc1,-18.4% [at 35.3 µM],
CCOC(=O)c1ncn2c1CN(C)C(=O)c1c(I)cccc1-2,-2.79% [at 35.3 µM],
O=P(O)(O)c1ccccc1,-12.9%,
CCCCCCC1CCOC1=O (centres undefined),12.1%,
Clc1cc2c(cc1Cl)Oc1cc(Cl)c(Cl)cc1O2,-35.9% [at 0.29 µM],
O=C(O)C(Br)(Br)Br,-1.04%,
CC(C)N(Cc1ccccc1)C(=O)C(C)(C)C,-6.16%,
CCCN1CCC[C@@H]2Cc3[nH]ncc3C[C@H]21,-8.92% [at 35.3 µM],

# Assay: qHTS RealTime-Glo MT Cell Viability Assay in HEK293 cells - 16 hour (AID 1224872); further: top concentration of the series differs between compounds; nearly all actives have a fitted effect of over 50% in size
# Settings: RealTime-Glo luminescence; series mostly up to 76.8 µM; activity change, negative = cytotoxicity: at the top concentration
# How it was run: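 Tox21 10K qHTS, HEK293, 600 cells/well, RealTime-Glo reagent co-dispensed with cells; 5 h preincubation, compound by pintool, 37 C, luminescence at 0–40 h.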
row,SMILES,"activity change, negative = cytotoxicity"
1,CCC(=O)OC1(c2ccccc2)CCN(C)CC1,-8.28%
2,CCCCOC(C)=O,7.39%
3,COC1=CC(=O)O[C@@H](/C=C/c2ccccc2)C1,-17.5%
4,CCC(C(N)=O)N1CCCC1=O (centres undefined),1.7% [at 35.3 µM]
5,CC(C)c1ccc(O)cc1,0.998%
6,[P]#[In],1.95%
7,COC(=O)[C@@H](N)CCCN/C(N)=N/[N+](=O)[O-],8.62% [at 35.3 µM]
8,CCN[C@@H](C)Cc1cccc(C(F)(F)F)c1,3.67% [at 35.3 µM]
9,O=c1[nH]oc2c1CCNC2,0.863% [at 35.3 µM]
10,CC(C)(C)C(=O)Cl,2%
11,CCCOC(=O)Cc1ccc(OCC(=O)N(CC)CC)c(OC)c1,-1.54% [at 35.3 µM]
12,Cc1ccc2c(c1)C1CN(C)CCC1N2 (centres undefined),-1.2% [at 15.8 µM]
13,C=CCN1CC[C@]23CCCC[C@H]2[C@H]1Cc1ccc(O)cc13,1.69% [at 35.3 µM]
14,CCN[C@@H](C)Cc1ccccc1,-6.23%
15,CC1NCCOC1c1ccccc1 (centres undefined),-0.374% [at 35.3 µM]
16,CC(C)(N)Cc1ccc(Cl)cc1,2.35% [at 35.3 µM]
17,Oc1ccc2c3c1O[C@H]1[C@@H](O)C=C[C@H]4[C@@H](C2)NCC[C@@]341,8.02%
18,N[C@@H]1C[C@H]1c1ccccc1,0.41% [at 35.3 µM]
19,CCOC(=O)c1ncn2c1CN(C)C(=O)c1c(I)cccc1-2,-0.957% [at 35.3 µM]
20,O=P(O)(O)c1ccccc1,21.2%
21,CCCCCCC1CCOC1=O (centres undefined),-1.95%
22,CC(C)N(Cc1ccccc1)C(=O)C(C)(C)C,-17%
23,CCCN1CCC[C@@H]2Cc3[nH]ncc3C[C@H]21,2.91% [at 35.3 µM]

# Assay: qHTS RealTime-Glo MT Cell Viability Assay in HepG2 cells - 8 hour (AID 1224873); further: nearly all actives have a fitted effect of over 55% in size
# Settings: RealTime-Glo luminescence; series mostly up to 76.8 µM; viability change, negative = cytotoxic: at the top concentration
# How it was run: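 HepG2 cells (600/well) mixed with RealTime-Glo MT reagent, settled 5 h at 37 C/5% CO2 before compound addition. Nonlytic NanoLuc luminescence from viable-cell prosubstrate reduction read repeatedly during 40 h treatment at 37 C.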
row,SMILES,"viability change, negative = cytotoxic"
1,CCC(=O)OC1(c2ccccc2)CCN(C)CC1,-4.51%
2,CCCCOC(C)=O,1.35%
3,CCC(C(N)=O)N1CCCC1=O (centres undefined),0.355% [at 35.3 µM]
4,O=C(O)CBr,0.319%
5,CCCN1CCC[C@@H]2Cc3nc(N)ncc3C[C@H]21,-4.42% [at 35.3 µM]
6,[P]#[In],3.73%
7,CC1N=C(N)OC1c1ccccc1 (centres undefined),-1.41%
8,CCCOc1nn(C(=O)NS(=O)(=O)c2ccccc2C(=O)OC)c(=O)n1C,2.24%
9,COC(=O)[C@@H](N)CCCN/C(N)=N/[N+](=O)[O-],3.22% [at 35.3 µM]
10,CCN[C@@H](C)Cc1cccc(C(F)(F)F)c1,0.355% [at 35.3 µM]
11,O=c1[nH]oc2c1CCNC2,0.342% [at 35.3 µM]
12,CCCOC(=O)Cc1ccc(OCC(=O)N(CC)CC)c(OC)c1,-0.733% [at 35.3 µM]
13,Cc1ccc2c(c1)C1CN(C)CCC1N2 (centres undefined),-2.24% [at 15.8 µM]
14,C=CCN1CC[C@]23CCCC[C@H]2[C@H]1Cc1ccc(O)cc13,-0.363% [at 35.3 µM]
15,O=C(Cl)C(Cl)Cl,1.52%
16,CCOC1Oc2ccc(OS(C)(=O)=O)cc2C1(C)C (centres undefined),0.669%

row,SMILES,"viability change, negative = cytotoxic"
1,Brc1c(Br)c(Br)c(Br)c(Br)c1Br,-1.77% [at 6.97 µM]
2,CCOP(=S)(OCC)Oc1ccc(Cl)cc1Cl,-2.03%
3,CCC1(c2cccc(O)c2)CCCCN(C)C1 (centres undefined),0.53% [at 35.3 µM]
4,CCN[C@@H](C)Cc1ccccc1,6.54%
5,CCOC(=O)C(SP(=S)(OC)OC)c1ccccc1 (centres undefined),-11.9%
6,CC1NCCOC1c1ccccc1 (centres undefined),9.18% [at 35.3 µM]
7,CC(C)(N)Cc1ccc(Cl)cc1,-0.0476% [at 35.3 µM]
8,Oc1ccc2c3c1O[C@H]1[C@@H](O)C=C[C@H]4[C@@H](C2)NCC[C@@]341,-6.75%
9,N[C@@H]1C[C@H]1c1ccccc1,2.63% [at 35.3 µM]
10,CCOC(=O)c1ncn2c1CN(C)C(=O)c1c(I)cccc1-2,0.26% [at 35.3 µM]
11,O=P(O)(O)c1ccccc1,-1.06%
12,CCCCCCC1CCOC1=O (centres undefined),1.21%
13,Clc1cc2c(cc1Cl)Oc1cc(Cl)c(Cl)cc1O2,0.0568% [at 0.29 µM]
14,O=C(O)C(Br)(Br)Br,0.121%
15,CC(C)N(Cc1ccccc1)C(=O)C(C)(C)C,1.33%
